Measured values: the GenesisPotency data set
Hit rate of the full screen: of about 1,300 compounds, fewer than 10 were called active. Another 3% or so got no clear call; they are omitted. Calls follow the shape of the dose curve; as a rule, active = well fitted inhibition curve with a large enough effect; inconclusive = small, poorly fitted or top-dose-only effect; inactive = flat fitted curve, though single readings scatter. The list is a sample of the results.

Tested on: T1, 
T1 sequence (whole entry): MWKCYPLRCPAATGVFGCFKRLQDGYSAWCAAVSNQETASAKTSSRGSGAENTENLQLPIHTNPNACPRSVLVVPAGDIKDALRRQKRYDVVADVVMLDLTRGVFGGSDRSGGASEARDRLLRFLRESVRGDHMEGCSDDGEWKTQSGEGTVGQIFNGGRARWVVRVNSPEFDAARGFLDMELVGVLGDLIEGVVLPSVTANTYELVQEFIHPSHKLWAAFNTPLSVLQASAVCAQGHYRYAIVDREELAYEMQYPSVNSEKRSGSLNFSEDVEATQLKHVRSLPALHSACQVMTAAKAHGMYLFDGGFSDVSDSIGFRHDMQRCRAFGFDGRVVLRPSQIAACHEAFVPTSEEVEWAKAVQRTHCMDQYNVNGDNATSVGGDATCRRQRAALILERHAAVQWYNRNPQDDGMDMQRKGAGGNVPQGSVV
Test: qHTS of Trypanosoma Brucei Inhibitors: LOPAC Validation (AID 624147)

**Q.** For `N.N.[Cl][Pt][Cl]`, which outcome is on record?
**A.** The outcome was “active”.
